Assay [1] relates to Zika virus NS2B-NS3 protease (unlinked complex). Briefly: Primary screen GU Rhodamine qHTS for Zika virus inhibitors: Unlinked NS2B-NS3 protease assay (AID 1347159). Also: nearly all actives have a fitted effect of over 60% in size. An outline of the steps: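 Buffer 10 mM Tris-HCl pH 8.0, 0.01% Tween 20. Unlinked protease 25 nM; compound preincubation 15 min, RT, protected from light. Substrate Rhod110, 1.5 microM; ~15% conversion in 15 min.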

Assay [2] deals with Zika virus NS2B-NS3 protease (linked construct). Put plainly: Primary screen NINDS Rhodamine qHTS for Zika virus inhibitors (AID 1347160). Also: nearly all actives have a fitted effect of over 55% in size. An outline of the steps:
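Aprotinin served as in-plate control. Conditions: 25 nM linked NS2B-NS3, pH 8.0 Tris buffer, titrated compounds, 15 min preincubation and 15 min reaction with 1.5 microM Rhod110 substrate at room temperature.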

Results filed as inconclusive are left out. Unmarked numbers belong to inactive results. Activity calls are given as the source filed them. Calls follow the shape of the dose curve; as a rule, active = well fitted inhibition curve with a large enough effect; inconclusive = small, poorly fitted or top-dose-only effect; inactive = no such curve, though single readings can be large or run the other way.
% is scaled to controls: 0 for no effect and ±100 for the full control effect.

Take `CC(C)=CCC[C@](C)(O)[C@H]1CC[C@]2(C)[C@@H]1[C@H](O)CC1[C@@]3(C)CC[C@H](O)C(C)(C)C3[C@@H](O[C@@H]3O[C@H](CO)[C@@H](O)[C@H](O)[C@H]3O[C@@H]3OC[C@@H](O)[C@H](O)[C@H]3O)C[C@]12C` (stereo partly drawn): the Potency result in assay [1] and in assay [2] was “inactive” each time.
Take `Cc1nc(Nc2n[nH]c3c2CN(C(=O)NC(CN(C)C)c2ccccc2)C3(C)C)c2sccc2n1` (stereo not drawn): the Potency entry in assay [1] and in assay [2] was “inactive” throughout.
Consider `CC1(C)CC2C(C1)C(C)(O)C13CC1(COC3=O)C2O` (stereo not drawn), for which the Potency result in assay [1] and in assay [2] was “inactive” throughout.
For `OC[C@H]1O[C@@H](O[C@H]2[C@H](OCc3ccccc3)O[C@H](CO[C@@H]3OC[C@@H](O)[C@H](O)[C@H]3O)[C@@H](O)[C@@H]2O)[C@H](O)[C@@H](O)[C@@H]1O`, the Potency entry in assay [1] and in assay [2] was “inactive” in each case.
`C[C@H](C(=O)NC1CCCC1)N(C(=O)Cn1nnc(-c2ccc3c(c2)OCO3)n1)C1CCCCC1`: the Potency entry in assay [1] and in assay [2] was “inactive” in each case.
Take `CC(C)=CCC(O)/C(C)=C/CO[C@@H]1O[C@H](CO)[C@@H](O)[C@H](O)[C@H]1O` (stereo partly drawn): the Potency result in assay [1] and in assay [2] was “inactive” throughout.
For the compound `C=C(CCC1=C(C)[C@H]2[C@H](CC3[C@@H]4CC=C5C[C@@H](O)C[C@@H](O)[C@]5(C)C4[C@H](O)C[C@@]32C)O1)CO[C@@H]1O[C@H](CO)[C@@H](O)[C@H](O)[C@H]1O` (stereo partly drawn), the Potency result in assay [1] and in assay [2] was “inactive” each time.
As for `N#Cc1c(Oc2ccc(F)c(NC(=O)Cc3cccc(C(F)(F)F)c3)c2)ccc2nc(NC(=O)C3CC3)sc12`, the Potency result in assay [1] and in assay [2] was “inactive” in each case.
With `COc1cccc(Nc2ncnn3ccc(CN4CC[C@@H](N)[C@H](O)C4)c23)c1`, the Potency result in assay [1] and in assay [2] was “inactive” each time.
Take `C=C(C(=O)O)C1CCC2(C)CCC(O)C(C)(O)C2C1` (stereo not drawn): the Potency entry in assay [1] and in assay [2] was “inactive” throughout.
As to `CC(=O)N[C@H]1[C@H](O[C@H]2CC[C@@]3(C)C(CC[C@]4(C)C3CC=C3C5CC(C)(C)CC[C@]5(C(=O)O)[C@H](O)C[C@]34C)C2(C)C)O[C@H](CO[C@@H]2OC[C@H](O)[C@H](O)[C@H]2O[C@@H]2OC[C@@H](O)[C@H](O)[C@H]2O)[C@@H](O)[C@@H]1O` (stereo partly drawn), the Potency entry in assay [1] and in assay [2] was “inactive” each time.
As for `COC(=O)C1(C)c2[nH]c3ccccc3c2CCN1C(=O)CCl` (stereo not drawn), the Potency result in assay [1] and in assay [2] was “inactive” each time.
Regarding `CCNC(=O)Nc1ncc(-c2cc(-c3c(C)cc(OC)cc3C)nc(-c3cnccn3)n2)s1`, the Potency result in assay [1] and in assay [2] was “inactive” each time.
On to `CN1CCN(c2ccc(C(=O)Nc3n[nH]c4ccc(Cc5cc(F)cc(F)c5)cc34)c(NC3CCOCC3)c2)CC1`, for which the Potency entry in assay [1] and in assay [2] was “inactive” each time.
As to `CC1CC[C@]2(C(=O)O)CC[C@]3(C(=O)O)C(=CCC4[C@@]5(C)CC[C@H](O[C@@H]6O[C@H](CO)[C@@H](O)[C@H](O)[C@H]6O)C(C)(C)C5CC[C@]43C)C2C1C` (stereo partly drawn), the Potency entry in assay [1] and in assay [2] was “inactive” in each case.
Turning to `C[C@@H]1C(=O)O[C@H]2[C@H](O)C34[C@H]5C[C@@H](C(C)(C)C)C36[C@@H](OC(=O)[C@@H]6O)O[C@@]4(C(=O)O5)[C@@]12O` (stereo partly drawn), the Potency result in assay [1] and in assay [2] was “inactive” in each case.
`COc1ccc([C@@H]2OC[C@H]3[C@@H]2CO[C@@H]3c2ccc(OC3OC(CO)C(O)C(O)C3O)c(OC)c2)cc1OC` (stereo partly drawn): the Potency entry in assay [1] and in assay [2] was “inactive” in each case.
In the case of `CCOc1cc(C(=O)N2CCC(N3CCN(C)CC3)CC2)ccc1Nc1ncc2c(n1)N(C1CCCC1)c1ccccc1C(=O)N2C`, the Potency entry in assay [1] and in assay [2] was “inactive” throughout.
Take `COc1cc2c(cc1OC)[C@@H]1[C@H](O)[C@@H](OC)C=C3CCN(C2)[C@H]31`: the Potency entry in assay [1] and in assay [2] was “inactive” in each case.
As for `C=C1C(=O)O[C@@H]2C/C(C)=C\C(=O)/C=C(\C)[C@@H](OC(=O)/C(C)=C\C)[C@H](O)[C@@H]12`, the Potency entry in assay [1] and in assay [2] was “inactive” throughout.
`CC(=O)N[C@@H](CCCCN)C(=O)N(C)[C@@H](CC(C)C)C(=O)N[C@H](C(=O)N(C)[C@@H](Cc1ccccc1)C(=O)N[C@H](Cc1ccccc1)C(N)=O)C(C)C`: the activity change, negative = inhibition in assay [1] was 0% [at 11.5 µM]; in assay [2], 25% [at 4.91 µM].
In the case of `Cn1cc(S(=O)(=O)c2ccc(Cl)cc2)c2cccc(N3CCNCC3)c21`, the Potency result in assay [1] and in assay [2] was “inactive” each time.
For the compound `C[C@H](NC(c1cccc2[nH]c(=O)c(=O)[nH]c12)P(=O)(O)O)c1ccc(Br)cc1` (stereo partly drawn), the Potency entry in assay [1] and in assay [2] was “inactive” in each case.
As for `O=C(c1ccc(/C=C/c2n[nH]c3ccccc23)cc1)N1CCNCC1`, the Potency result in assay [1] and in assay [2] was “inactive” throughout.
Consider `C=C(C)C1CCC(C)C12CC(O)C1(C)OC1C2OC(=O)C(N)CCC(=O)O` (stereo not drawn), for which the Potency result in assay [1] and in assay [2] was “inactive” each time.
With `COC(=O)C[C@H]1C(C)(C)[C@H](OC(=O)C(C)C)[C@@]2(O)C(=O)[C@]1(C)C1CC[C@]3(C)C(CC(=O)O[C@H]3c3ccoc3)[C@]13O[C@@H]32` (stereo partly drawn), the Potency entry in assay [1] and in assay [2] was “inactive” each time.
Regarding `CC1(C)CC[C@]2(C(=O)O[C@@H]3O[C@H](CO[C@@H]4O[C@H](CO)[C@@H](O)[C@H](O)[C@H]4O[C@@H]4O[C@H](CO)[C@H](O)[C@H](O)[C@H]4O)[C@@H](O)[C@H](O[C@@H]4O[C@H](CO)[C@@H](O)[C@H](O)[C@H]4O)[C@H]3O)CC[C@]3(C)C(=CCC4[C@@]5(C)CC[C@H](O[C@@H]6OC[C@@H](O)[C@H](O)[C@H]6O)[C@@](C)(C(=O)O)C5CC[C@]43C)[C@@H]2C1` (stereo partly drawn), the activity change, negative = inhibition is 20.2% [at 19.1 µM] in assay [1] and -4.93% [at 10.7 µM] in assay [2].
In the case of `CS(=O)(=O)NCC1CCC(Nc2nc3c(s2)CCSc2ccccc2-3)CC1` (stereo not drawn), the Potency entry in assay [1] and in assay [2] was “inactive” throughout.
On to `COc1cccc2cc3c(c(O[C@@H]4O[C@H](CO[C@@H]5O[C@H](CO)[C@@H](O)[C@H](O)[C@H]5O)[C@@H](O)[C@H](O)[C@H]4O)c12)C(C)OC3=O` (stereo partly drawn), for which the Potency entry in assay [1] and in assay [2] was “inactive” throughout.
On to `CS(=O)(=O)N(CC(=O)NCC1CC1)c1cc(C(F)(F)F)ccc1Cl`, for which the Potency entry in assay [1] and in assay [2] was “inactive” throughout.
Take `CC(C)c1c2cc(-c3ccnc(NC4CCC(NC5CCOCC5)CC4)n3)ccc2nn1C` (stereo not drawn): the Potency result in assay [1] and in assay [2] was “inactive” each time.
Turning to `COc1ccc2[nH]c3c(-c4cccc5ccccc45)nccc3c2c1`, the Potency result in assay [1] and in assay [2] was “inactive” each time.
With `C=C1C[C@]23C[C@H]1[C@@H](O)C[C@H]2[C@@]12C=C[C@H](O)[C@@](C)(C(=O)O1)[C@H]2[C@@H]3C(=O)O`, the Potency result in assay [1] and in assay [2] was “inactive” in each case.
As for `CC(C)=CCC/C(C)=C/CC/C(C)=C/COC1OC(COC2OCC(OC3OCC(O)C(O)C3O)C(O)C2O)C(O)C(OC2OC(C)C(OC3OC(C)C(OC4OCC(OC5OC(C)C(O)C(O)C5O)C(O)C4O)C(O)C3O)C(O)C2O)C1O` (stereo not drawn), the activity change, negative = inhibition was 15.4% [at 19.1 µM] in assay [1] and -0.102% [at 10.7 µM] in assay [2].
As to `COc1c/c(=C2\C=c3ccccc3=N2)[nH]/c1=C\c1[nH]c(C)cc1C`, the Potency result in assay [1] and in assay [2] was “inactive” throughout.
Turning to `CC[C@H]1OC(=O)[C@H](C)[C@@H](O[C@H]2C[C@@](C)(OC)[C@@H](O)[C@H](C)O2)[C@H](C)[C@@H](O[C@@H]2O[C@H](C)C[C@H](N(C)C)[C@H]2O)[C@](C)(O)C[C@@H](C)C(=O)[C@H](C)[C@H]2OC(=O)O[C@@]21C`, the Potency entry in assay [1] and in assay [2] was “inactive” in each case.
Turning to `O=C(O)CCCCCC[C@H]1C(=O)NC(=O)N1CC[C@@H](O)C1CCCCC1`, the Potency result in assay [1] and in assay [2] was “inactive” throughout.
With `CC1=C(CCC(C)CC(=O)O)[C@@]2(C)CCCC(C)(C)C2CC1=O` (stereo partly drawn), the Potency entry in assay [1] and in assay [2] was “inactive” each time.
Consider `C=C1C[C@]23C[C@H]1CC[C@H]2C1=C[C@H]2OC(=O)[C@@](C)([C@H]1[C@@H]3C(=O)O)[C@H]2O`, for which the Potency entry in assay [1] and in assay [2] was “inactive” throughout.
On to `COC(=O)N[C@@H](C)CNc1nccc(-c2cn(C(C)C)nc2-c2cc(Cl)cc(NS(C)(=O)=O)c2F)n1`, for which the Potency entry in assay [1] and in assay [2] was “inactive” each time.
For the compound `COc1cc(C(=O)NC2CCN(C)CC2)c(F)cc1Nc1ncc2c(n1)N(C1CCCC1)CC(F)(F)C(=O)N2C`, the Potency entry in assay [1] and in assay [2] was “inactive” throughout.
Turning to `CC1=CCC(C(C)(C)O[C@@H]2O[C@H](CO[C@@H]3O[C@@H](C)[C@H](O)[C@@H](O)[C@H]3O)[C@@H](O)[C@H](O)[C@H]2O)CC1` (stereo partly drawn), the Potency result in assay [1] and in assay [2] was “inactive” in each case.
As to `CCOC(=O)Nc1cc(-c2ccc(C)c(NS(C)(=O)=O)c2)nn2c(C)nnc12`, the Potency result in assay [1] and in assay [2] was “inactive” throughout.
For the compound `CC(=O)OC12COC1CC(O)C1(C)C(=O)C(O)C3=C(C)C(OC(=O)C(O)C(NC(=O)OC(C)(C)C)c4ccccc4)CC(O)(C(OC(=O)c4ccccc4)C21)C3(C)C` (stereo not drawn), the Potency entry in assay [1] and in assay [2] was “inactive” in each case.
Consider `COC(=O)c1c(C)cc(OC(=O)c2c(C)cc(OC)cc2OC)cc1O[C@@H]1O[C@H](CO)[C@@H](O)[C@H](O)[C@H]1O`, for which the Potency entry in assay [1] and in assay [2] was “inactive” in each case.
Take `C[C@H]1[C@H](O)O[C@@H]2O[C@@]3(C)CC[C@H]4[C@H](C)CC[C@@H]1[C@@]24OO3`: the Potency entry in assay [1] and in assay [2] was “inactive” in each case.
Turning to `CC1=CC(=O)CC(C)(C)C1/C=C/C(C)O[C@@H]1O[C@H](CO)[C@@H](O)[C@H](O)[C@H]1O[C@@H]1OC[C@](O)(CO)[C@H]1O` (stereo partly drawn), the Potency result in assay [1] and in assay [2] was “inactive” in each case.
`O=C(CO)[C@@H](O)[C@H](O[C@@H]1O[C@H](CO)[C@H](O)[C@H](O)[C@H]1O)[C@H](O)CO`: the Potency result in assay [1] and in assay [2] was “inactive” each time.
Take `CCNC(=O)C1OC(n2cnc3c(N)nc(NCCc4ccc(CCC(=O)O)cc4)nc32)C(O)C1O` (stereo not drawn): the Potency result in assay [1] and in assay [2] was “inactive” each time.
In the case of `c1ccc(-c2ncc(CN3CCN(c4ncccn4)CC3)[nH]2)cc1`, the Potency result in assay [1] and in assay [2] was “inactive” each time.
As for `O=C(CSc1nc2c(c(=O)n1-c1ccccc1)SCC2)Nc1ccc(-c2ccccc2)cn1`, the Potency entry in assay [1] and in assay [2] was “inactive” each time.
Regarding `CCCOc1ccc(-c2nc(OC)c3ccccc3n2)cc1`, the Potency entry in assay [1] and in assay [2] was “inactive” each time.
In the case of `CC1OC(OC2C(C)OC(OC3C(OC(=O)C45CCC(C)(C)CC4C4=CCC6C7(C)CCC(OC8OC(C(=O)O)C(O)C(O)C8OC8OC(CO)C(O)C(OC9OC(C)C(O)C(O)C9O)C8O)C(C)(CO)C7CCC6(C)C4(C)CC5)OC(CO)C(O)C3O)C(O)C2O)C(O)C(O)C1O` (stereo not drawn), in assay [1], the activity change, negative = inhibition is 1.27% [at 19.1 µM]. In addition, in assay [2], the outcome is “inactive [at 10.7 µM]”.
With `Cc1ccc(S(=O)(=O)c2ccc([N+](=O)[O-])o2)cc1`, the Potency entry in assay [1] and in assay [2] was “inactive” each time.

These data come from PubChem BioAssay (NCATS).
